Consider five molecules from PubChem BioAssay.

The nature of assay [1]: RPL19A-GFP modulators, yeast TOR pathway, confirmation, cell-based, S. cerevisiae, flow cytometry, cherry picks, mother/daughter gates (AID 2270;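 active = GFP response below 50% of the DMSO control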). As to conditions: S. cerevisiae RPL19A-GFP strain, 3 h, at 10 µM, stronger effect = lower value, 100 = same GFP as DMSO wells. (In general: A flow cytometer gives signals particle by particle.)
The nature of assay [2]: LAP4-GFP expression modulators in yeast, confirmation, cell-based, cherry picks, flow cytometry, mother/daughter gates (AID 2271;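 active = GFP response above 150% of the DMSO control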;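 also: ratio of sample to DMSO plate mean so 100% equals DMSO level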). As to conditions: S. cerevisiae LAP4-GFP strain, 3 h, at 10 µM, stronger effect = higher value, 100 means same as DMSO control.
Assay [3] is described as follows: modulators of MEP2-GFP levels in yeast, confirmation, S. cerevisiae, flow cytometry GFP, cherry picks (AID 2272;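 active = GFP response above 150% of the DMSO control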;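 also: ratio of well signal to plate DMSO mean so 100% equals DMSO level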). As to conditions: S. cerevisiae MEP2-GFP strain, 3 h, at 10 µM, stronger effect = higher value.
A short description of assay [4]: AGP1-GFP expression modulators, hit retest, confirmation, cell-based, flow cytometry, S. cerevisiae, cherry picks (AID 2273;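 active = GFP response above 150% of the DMSO level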;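 also: median GFP channel fluorescence over the whole cell population gate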). Conditions: S. cerevisiae AGP1-GFP strain, 3 h, at 10 µM.
The nature of assay [5]: modulators of CIT2-GFP expression in yeast, confirmation, S. cerevisiae, GFP fusion, cherry picks, mother/daughter gates (AID 2274;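 active = GFP response above 150% of the DMSO level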). As to conditions: S. cerevisiae CIT2-GFP strain, flow cytometry, 3 h, at 10 µM, stronger effect = higher value.
Assay [6] is described as follows: yeast TOR pathway RPL19A-GFP modulators, primary screen, cell-based, S. cerevisiae, multiplex flow cytometry (AID 1862; in the data active = percent of DMSO control GFP below about 86%;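 also: lower values mimic rapamycin by blocking the RPL19A rise seen in DMSO cells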). Conditions: S. cerevisiae RPL19A-GFP strain, flow cytometry fluorescence, 3 h; at 10 µM; stronger effect = lower value.
Assay [7] in a line: modulators of MEP2-GFP levels in yeast, primary screen, S. cerevisiae, multiplex flow cytometry (AID 1867;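 active = GFP response, as percent of the DMSO control, above the screen-wide mean plus 3 SD, about 139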;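 also: median GFP channel fluorescence of barcode-gated MEP2-GFP cells measured by flow cytometry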). Conditions: S. cerevisiae MEP2-GFP strain, 3 h, at 10 µM, stronger effect = higher value, 100% means same as DMSO wells.
The nature of assay [8]: modulators of CIT2-GFP expression in yeast, primary screen, S. cerevisiae, GFP fusion, multiplex flow cytometry (AID 1870;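 active = percent response above a set limit, the screen-wide mean plus 3 SD, cut at about 130% in these data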;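 also: barcoded CIT2-GFP strain pooled with four other GFP strains with rapamycin as positive control; median GFP fluorescence per well over plate mean of DMSO wells so 100% = DMSO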). Conditions: 3 h, at 10 µM, stronger effect = higher value.
A short description of assay [9]: modulators of LAP4-GFP expression in yeast, primary screen, S. cerevisiae, multiplex flow cytometry (AID 1873). As to conditions: 3 h, at 10 µM, stronger effect = higher value.
A short description of assay [10]: modulators of AGP1-GFP expression in yeast TOR pathway, primary screen, cell-based, multiplex flow cytometry, S. cerevisiae (AID 1887;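 active = GFP signal above the screen-wide mean plus 3 SD, that is over about 124.5% of the solvent control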;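 also: AGP1-GFP fusion strain of S. cerevisiae within a five-strain barcoded multiplex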). Conditions: 3 h, at 10 µM, stronger effect = higher value.
Assay [11] in a line: inhibitors of CD8+ T cell-vesicle binding, pilot screen, LFA-1/ICAM-1 modulator project, MLPCN validation set, flow cytometry (AID 2523;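 active = response below a set limit, under 55% cells CD8-positive and vesicle-bound, and CD8 cells' 90th-percentile brightness under 279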;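 as to vesicle binding response: mean PE anti-B7-1 fluorescence of CD8+ cells relative to row control; 100% = QL9-loaded vesicles with DMSO vehicle in the same plate row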). As to conditions: 2C mouse CD8+ T cells, at 7 µM, stronger effect = lower value; double positive events: measured here: CD8+/vesicle+ event percentage.
Assay [12] concerns the target Integrin beta-1 (Homo sapiens) + Integrin alpha-4 (Homo sapiens) (UniProt P13612+P05556). In words: inhibition of HUTS-21 binding to VLA-4, pilot screen, VLA-4 allosteric modulator project, U937 cells, HUTS-21 mAb, flow cytometry, validation set (AID 2674;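 active = inhibition above 50%, about 3 SD of the validation set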;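 also: antibody binding induced by the VLA-4 ligand LDV present at three times its Kd; 0% = LDV ligand with antibody and no compound and 100% = antibody without LDV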). As to conditions: HUTS-21 LIBS mAb binding, at 6.7 µM, stronger effect = higher value, binding induced by LDV ligand.
Assay [13] in a line: superoxide lowering in aged yeast cells, pilot screen, validation compound set (AID 2706;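 active = superoxide response below 65% of plate, a cut near 3 SD across the whole screen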;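 also: yeast exposed to compound for one week at 30 degrees C before staining; 100% = mean of all compound wells on the same plate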). Conditions: S. cerevisiae aging, superoxide DHE fluorescence; at 10 µM; stronger effect = lower value.
The target of assay [14] is Beta-adrenergic receptor kinase 1 (Homo sapiens) (UniProt P25098). Briefly: GRK2 binders displacing RNA aptamer, biochemical, validation, human GRK2, bead flow cytometry (AID 488806;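 active = aptamer binding inhibition above 30%, about 3 SD of noise from non-fluorescent compounds; inactive = inhibition at or below 30%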). Conditions: bead-bound GRK2, FAM-aptamer displacement, at 10 µM, stronger effect = higher value.
Assay [15] concerns the target Beta-2 adrenergic receptor (Homo sapiens) (UniProt P07550). In words: beta2AR agonists driving receptor internalization, pilot screen, cell-based, FAP fluorogen, flow cytometry, validation set (AID 504459;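 active = percent response above 42, roughly 3 SD of non-fluorescent test compounds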;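 also: agonist-driven loss of surface beta2AR via internalization measured by FAP dye flow cytometry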). As to conditions: Am2.2-beta2AR cells, FAP surface receptor flow cytometry; at 10 µM; stronger effect = higher value.
The target in assay [16] is AP-2 complex subunit beta (Homo sapiens) (UniProt P63010). Briefly: inhibitors of arrestin peptide binding to AP2, pilot screen, biochemical, validation set, GST-AP2 beads, flow cytometry (AID 504541;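 active = inhibition above 54%, about 3 SD of non-fluorescent compounds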;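 also: AP2 carries R879A mutation and is captured from E. coli lysate; bead-bound FITC arrestin peptide fluorescence measuring arrestin peptide binding to AP2; 0% = DMSO wells and 100% = excess unlabeled arrestin peptide control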). As to conditions: FITC arrestin peptide, at 10 µM, stronger effect = higher value, AP2 beta2 appendage fragment, R879A mutant.
The nature of assay [17]: yeast V-ATPase proton transport modulators, S. cerevisiae, pHLuorin, HTS validation (AID 504600; in the data active = response above about 15%;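 also: plate controls were DMSO for no effect and reference compound for full effect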). As to conditions: S. cerevisiae pHLuorin cytosolic pH, at 10 µM, stronger effect = higher value.
The test system of assay [18] is anti-desmoglein-3 scFv antibody binding to human DSG3. Briefly: inhibitors of anti-DSG3 scFv binding to DSG3, pilot screen, biochemical, validation compound set, bead-based, flow cytometry (AID 588368;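 active = binding below the plate cutoff, the plate median minus 3 SD, with a reading above zero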;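 also: signal is the median channel fluorescence of bead-bound GFP antibody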). As to conditions: Protein G beads, DSG3-Fc, scFv-GFP binding, at 10 µM, stronger effect = lower value.
Assay [19] in a line: inhibitors of fungal efflux pumps CDR1, CDR2, MDR1, pilot screen, validation compound set, multiplex, phenotypic (AID 588506;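 active = efflux inhibition above 0.42, the validation set average plus 4 SD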;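 also: Nile Red retained in cells so higher fluorescence means more efflux inhibition; 0 = negative control wells and 1 = enniatin B 25 µM full block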). Conditions: S. cerevisiae pump-expressing triplex, Nile Red efflux flow cytometry; at 10 µM; stronger effect = higher value; the pumps come from Candida albicans.
For assay [20], the target named is ATP-binding cassette sub-family B member 6 (Homo sapiens) (UniProt Q9NP58). Briefly: ABCB6 transporter inhibitors, pilot screen, K562-ABCB6 cells, flow cytometry, validation set (AID 588550;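 active = inhibition above the screen-wide mean plus 3 SD, about 51%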;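 also: 0% = DMSO wells and 100% = benzethonium chloride 70 µM positive control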). Conditions: K562-ABCB6 porphyrin accumulation, 1 h, at 10 µM, stronger effect = higher value.
Assay [21] in a line: promoters of myeloid differentiation in arrested cells, primary screen, cell-based, GFP/MAC1 double positive, flow cytometry, validation set (AID 588685;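 active = differentiation response of at least 50%, scaled between solvent and reference control, from cells with both markers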;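 also: compound exposure lasts four days before antibody staining and flow analysis; 0% = DMSO wells and 100% = 5 µM fulvestrant positive control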). Conditions: ER-HoxA9 marrow cells, stronger effect = higher value, normalized: vehicle 0, fulvestrant 100.
Setting [22] is: measured here: daughter cell gate.
Where [23] appears, read: measured here: mother cell gate.

Results filed as inconclusive are left out. Calls of active or inactive are those of the source.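 The calls were made as follows, unless noted: active = GFP signal, as percent of the solvent control, above the screen mean plus 3 SD, about 149; inconclusive = no reading because the compound's own fluorescence upset strain identification; inactive = the rest.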

ATP-binding cassette sub-family B member 6 (Homo sapiens), sequence (Q9NP58 whole entry, looked up): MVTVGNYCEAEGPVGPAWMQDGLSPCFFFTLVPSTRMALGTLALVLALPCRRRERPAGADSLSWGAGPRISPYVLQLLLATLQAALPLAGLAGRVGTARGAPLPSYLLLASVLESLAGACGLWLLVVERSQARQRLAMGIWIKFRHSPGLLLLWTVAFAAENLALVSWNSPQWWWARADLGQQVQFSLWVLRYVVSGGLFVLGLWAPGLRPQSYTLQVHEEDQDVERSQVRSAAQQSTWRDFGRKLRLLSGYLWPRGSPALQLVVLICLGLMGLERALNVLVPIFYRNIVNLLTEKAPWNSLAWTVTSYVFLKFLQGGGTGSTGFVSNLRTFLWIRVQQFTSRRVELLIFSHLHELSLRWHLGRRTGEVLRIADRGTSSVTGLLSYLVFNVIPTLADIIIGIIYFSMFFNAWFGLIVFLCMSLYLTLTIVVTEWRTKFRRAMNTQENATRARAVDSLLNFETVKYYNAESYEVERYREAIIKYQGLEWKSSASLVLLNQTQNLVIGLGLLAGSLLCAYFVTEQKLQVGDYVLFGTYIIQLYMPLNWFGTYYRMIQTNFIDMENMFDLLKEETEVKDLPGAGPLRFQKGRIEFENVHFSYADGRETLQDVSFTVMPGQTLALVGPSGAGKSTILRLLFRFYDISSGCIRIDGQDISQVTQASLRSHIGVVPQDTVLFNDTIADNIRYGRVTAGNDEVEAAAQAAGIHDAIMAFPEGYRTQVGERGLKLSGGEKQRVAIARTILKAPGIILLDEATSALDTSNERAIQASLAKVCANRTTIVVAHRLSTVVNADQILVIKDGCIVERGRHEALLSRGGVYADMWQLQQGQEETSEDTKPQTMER
Integrin beta-1 (Homo sapiens) + Integrin alpha-4 (Homo sapiens), sequence (P05556 whole entry, looked up): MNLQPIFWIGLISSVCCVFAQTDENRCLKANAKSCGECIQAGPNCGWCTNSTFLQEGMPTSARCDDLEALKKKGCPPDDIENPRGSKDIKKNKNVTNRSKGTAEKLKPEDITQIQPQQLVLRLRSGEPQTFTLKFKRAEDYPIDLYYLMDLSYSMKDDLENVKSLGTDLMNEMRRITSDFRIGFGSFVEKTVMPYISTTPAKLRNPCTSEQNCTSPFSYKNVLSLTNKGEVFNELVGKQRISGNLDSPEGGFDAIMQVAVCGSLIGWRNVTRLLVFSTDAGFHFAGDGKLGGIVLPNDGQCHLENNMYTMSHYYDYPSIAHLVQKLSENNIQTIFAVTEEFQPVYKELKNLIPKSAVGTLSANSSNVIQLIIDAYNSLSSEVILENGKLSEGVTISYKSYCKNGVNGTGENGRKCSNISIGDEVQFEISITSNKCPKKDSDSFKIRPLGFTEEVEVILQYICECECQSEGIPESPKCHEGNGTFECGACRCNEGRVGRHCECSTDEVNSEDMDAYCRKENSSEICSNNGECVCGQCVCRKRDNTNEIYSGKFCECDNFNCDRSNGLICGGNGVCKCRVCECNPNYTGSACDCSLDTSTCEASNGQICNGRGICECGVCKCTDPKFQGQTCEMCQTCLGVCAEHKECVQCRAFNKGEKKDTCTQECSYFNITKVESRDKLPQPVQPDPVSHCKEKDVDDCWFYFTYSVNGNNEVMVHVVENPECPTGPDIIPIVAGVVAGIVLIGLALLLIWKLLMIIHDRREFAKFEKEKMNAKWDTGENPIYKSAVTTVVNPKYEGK
Integrin beta-1 (Homo sapiens) + Integrin alpha-4 (Homo sapiens), sequence (P13612 whole entry, looked up): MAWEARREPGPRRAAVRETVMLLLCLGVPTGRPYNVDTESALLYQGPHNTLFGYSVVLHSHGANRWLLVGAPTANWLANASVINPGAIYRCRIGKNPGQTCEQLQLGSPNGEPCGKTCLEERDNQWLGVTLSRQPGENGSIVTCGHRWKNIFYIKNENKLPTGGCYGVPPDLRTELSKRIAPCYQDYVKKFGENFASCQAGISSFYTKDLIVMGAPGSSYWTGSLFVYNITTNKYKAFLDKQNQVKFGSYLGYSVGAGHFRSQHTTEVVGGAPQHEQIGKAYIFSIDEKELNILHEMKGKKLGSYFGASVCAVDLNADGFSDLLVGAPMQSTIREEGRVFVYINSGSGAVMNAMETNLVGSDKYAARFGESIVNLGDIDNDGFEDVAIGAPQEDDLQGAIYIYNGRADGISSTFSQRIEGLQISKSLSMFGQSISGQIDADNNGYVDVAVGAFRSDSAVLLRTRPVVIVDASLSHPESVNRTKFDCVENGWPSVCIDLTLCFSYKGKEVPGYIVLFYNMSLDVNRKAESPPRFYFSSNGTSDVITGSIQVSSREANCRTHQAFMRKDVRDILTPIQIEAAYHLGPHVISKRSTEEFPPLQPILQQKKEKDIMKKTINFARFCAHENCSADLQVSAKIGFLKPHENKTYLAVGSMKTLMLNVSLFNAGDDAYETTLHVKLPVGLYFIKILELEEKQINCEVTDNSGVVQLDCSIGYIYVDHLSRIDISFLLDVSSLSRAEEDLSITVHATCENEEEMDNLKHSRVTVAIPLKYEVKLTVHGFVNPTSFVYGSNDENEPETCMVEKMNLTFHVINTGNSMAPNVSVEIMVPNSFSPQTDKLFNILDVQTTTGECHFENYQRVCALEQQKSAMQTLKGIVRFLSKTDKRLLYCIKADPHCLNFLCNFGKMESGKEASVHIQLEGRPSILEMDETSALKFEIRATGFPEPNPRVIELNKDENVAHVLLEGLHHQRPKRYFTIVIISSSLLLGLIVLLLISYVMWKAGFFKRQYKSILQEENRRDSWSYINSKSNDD
Beta-2 adrenergic receptor (Homo sapiens), sequence (P07550 whole entry, looked up): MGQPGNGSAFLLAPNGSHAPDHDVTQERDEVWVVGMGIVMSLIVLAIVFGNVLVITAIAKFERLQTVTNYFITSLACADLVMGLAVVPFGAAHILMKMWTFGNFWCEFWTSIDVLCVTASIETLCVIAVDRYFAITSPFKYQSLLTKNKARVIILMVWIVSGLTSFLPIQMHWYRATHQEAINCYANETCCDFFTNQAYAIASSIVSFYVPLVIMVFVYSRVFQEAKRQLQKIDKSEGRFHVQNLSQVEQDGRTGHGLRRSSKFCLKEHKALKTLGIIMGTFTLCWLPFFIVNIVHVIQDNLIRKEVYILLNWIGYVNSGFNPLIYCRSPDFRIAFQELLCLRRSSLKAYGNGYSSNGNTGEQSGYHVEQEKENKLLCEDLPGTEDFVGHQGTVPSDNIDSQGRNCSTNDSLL
AP-2 complex subunit beta (Homo sapiens), sequence (P63010 whole entry, looked up, the tested form may be a part, one chain of several): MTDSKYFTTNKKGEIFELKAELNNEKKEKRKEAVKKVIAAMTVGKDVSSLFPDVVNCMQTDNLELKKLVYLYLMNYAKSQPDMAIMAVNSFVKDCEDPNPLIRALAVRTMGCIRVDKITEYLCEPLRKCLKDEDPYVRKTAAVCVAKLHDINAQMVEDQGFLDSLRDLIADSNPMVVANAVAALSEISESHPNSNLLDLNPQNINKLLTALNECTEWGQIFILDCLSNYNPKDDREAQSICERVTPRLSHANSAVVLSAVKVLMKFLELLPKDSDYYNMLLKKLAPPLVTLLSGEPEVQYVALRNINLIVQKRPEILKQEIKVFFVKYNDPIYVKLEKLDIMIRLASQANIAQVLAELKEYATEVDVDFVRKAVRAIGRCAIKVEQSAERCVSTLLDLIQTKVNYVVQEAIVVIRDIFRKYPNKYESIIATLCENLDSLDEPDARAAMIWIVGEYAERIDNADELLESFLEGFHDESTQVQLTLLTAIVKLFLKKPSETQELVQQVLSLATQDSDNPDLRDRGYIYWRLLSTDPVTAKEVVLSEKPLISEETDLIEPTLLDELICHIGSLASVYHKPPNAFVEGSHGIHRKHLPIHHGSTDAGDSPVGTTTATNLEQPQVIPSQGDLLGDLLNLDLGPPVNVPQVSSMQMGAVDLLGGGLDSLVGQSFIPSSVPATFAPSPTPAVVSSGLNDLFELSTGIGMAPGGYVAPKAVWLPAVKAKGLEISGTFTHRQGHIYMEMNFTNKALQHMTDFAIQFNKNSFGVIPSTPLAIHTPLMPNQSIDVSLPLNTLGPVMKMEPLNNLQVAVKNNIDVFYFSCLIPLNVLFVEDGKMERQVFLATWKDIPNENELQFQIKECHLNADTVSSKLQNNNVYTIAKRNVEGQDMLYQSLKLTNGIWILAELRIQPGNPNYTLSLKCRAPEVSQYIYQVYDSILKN
Beta-adrenergic receptor kinase 1 (Homo sapiens), sequence (P25098 whole entry, looked up): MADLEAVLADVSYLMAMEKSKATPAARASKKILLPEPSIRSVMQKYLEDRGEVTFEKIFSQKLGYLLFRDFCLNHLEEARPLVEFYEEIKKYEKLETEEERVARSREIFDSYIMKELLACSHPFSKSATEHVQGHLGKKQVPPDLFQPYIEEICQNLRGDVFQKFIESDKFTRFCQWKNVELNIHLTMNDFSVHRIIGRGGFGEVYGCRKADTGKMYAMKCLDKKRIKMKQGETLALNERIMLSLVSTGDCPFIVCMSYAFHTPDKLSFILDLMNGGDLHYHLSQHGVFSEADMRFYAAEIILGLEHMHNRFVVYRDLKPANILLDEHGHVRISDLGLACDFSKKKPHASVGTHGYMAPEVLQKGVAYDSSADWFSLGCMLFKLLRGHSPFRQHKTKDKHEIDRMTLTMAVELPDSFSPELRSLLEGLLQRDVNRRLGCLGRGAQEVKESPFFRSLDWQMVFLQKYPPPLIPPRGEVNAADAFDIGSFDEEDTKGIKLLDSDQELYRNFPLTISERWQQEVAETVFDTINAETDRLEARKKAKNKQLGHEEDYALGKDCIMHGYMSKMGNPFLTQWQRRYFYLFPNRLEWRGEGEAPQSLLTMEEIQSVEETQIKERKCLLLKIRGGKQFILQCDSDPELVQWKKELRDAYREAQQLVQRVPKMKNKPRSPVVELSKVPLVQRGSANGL

As for `CCN(CC)c1ccc2cc(-c3nc(-c4ccc(OC)cc4)cs3)c(=O)oc2c1`, the GFP response vs DMSO in assay [1] was 105% (inactive); in assay [1] (setting [22]) it was 103%; in assay [1] (setting [23]), 106%; in assay [3] it was 180% (active). Further, the GFP response relative to DMSO in [2] is 138% (inactive); in [2] (measured here: daughter cell gate response), 132%; in [2] (measured here: mother cell gate response) it was 135%. Also, the GFP response, % of DMSO in [4] was 108% (inactive); in assay [5], 160% (active); in [5] (setting [22]), 152%; in [5] (setting [23]) it was 149%.
Regarding `O=C1CC2(CCCC2)CC(=O)N1CCCCN1CCN(c2ncccn2)CC1`, the percent of DMSO control GFP in assay [6] was 102% (inactive). Moreover, the GFP response vs DMSO is 104% (inactive) in assay [7] and 91.4% (inactive) in assay [9]. Further, in assay [8], the percent response of DMSO control was 96.6% (inactive). For the same molecule, the GFP response, % of DMSO in assay [10] was 106% (inactive). This molecule also had a double positive events in assay [11] of 64.3%. The vesicle binding response in [11] is 1050% (inactive). For the same molecule, the inhibition (usually the drop in the measured response relative to a control, in per cent) in assay [12] is 7.85% (inactive); in assay [16] it was -0.56% (inactive); in assay [20], 9% (inactive). In addition, in [13], the superoxide response (% of plate) is 101% (inactive). Moreover, the aptamer binding inhibition in assay [14] is 3% (inactive). Further, the results for the response in assay [15] and in assay [17] were -19.5% (inactive) and 2.1% (inactive), respectively. Moreover, the binding (% of control) in [18] is 101% (inactive). Further, the efflux inhibition (fraction of control) in assay [19] was 0.21 (inactive). Further, in assay [21], the differentiation response is 12% (inactive).
Consider `O=CNC1CCCc2c1[nH]c1ccc(Cl)cc21` (centres undefined), for which the percent of DMSO control GFP in assay [6] was 101% (inactive). The results for the GFP response vs DMSO in assay [7] and in assay [9] were 96.2% (inactive) and 89.4% (inactive), respectively. In [8], the percent response of DMSO control is 100% (inactive). For the same molecule, the GFP response, % of DMSO in assay [10] is 98.3% (inactive). The molecule further displayed a double positive events in assay [11] of 64.4%. In assay [11], the vesicle binding response was 173% (inactive). Also, the inhibition in assay [12] was -5.64% (inactive); in [16] it was -3.47% (inactive); in [20], -3% (inactive). The superoxide response (% of plate) in assay [13] was 113% (inactive). Besides, the aptamer binding inhibition in assay [14] was 2% (inactive). Besides, the response was 3.11% (inactive) in assay [15] and 0.49% (inactive) in assay [17]. In assay [18], the binding (% of control) was 95.9% (inactive). Further, the efflux inhibition (fraction of control) in assay [19] is -0.04 (inactive). Also, the differentiation response in [21] is 8.06% (inactive).
Consider `O=C(Cc1cccc2ccccc12)N1CC[C@@]2(O)CCCC[C@H]2C1`, for which the percent of DMSO control GFP in assay [6] was 92% (inactive). The GFP response vs DMSO is 138% (inactive) in assay [7] and 85.3% (inactive) in assay [9]. The percent response of DMSO control in [8] was 104% (inactive). Also, the GFP response, % of DMSO in [10] is 85% (inactive). The molecule also displayed a double positive events in assay [11] of 62%. Further, in assay [11], the vesicle binding response was 252% (inactive). Besides, the inhibition in [12] is 10.3% (inactive); in [16], -11.6% (inactive); in assay [20] it was 10% (inactive). Besides, in assay [13], the superoxide response (% of plate) is 110% (inactive). Also, the aptamer binding inhibition in assay [14] is 11% (inactive). The response was 0.11% (inactive) in assay [15] and 2.02% (inactive) in assay [17]. For the same molecule, the binding (% of control) in assay [18] is 105% (inactive). The efflux inhibition (fraction of control) in assay [19] was -0.24 (inactive). For the same molecule, the differentiation response in [21] is -2.46% (inactive).
Turning to `C/C=C(/C(=C/C)c1ccc(O)cc1)c1ccc(O)cc1`, in assay [6], the percent of DMSO control GFP was 90.4% (inactive). The GFP response vs DMSO was 135% (inactive) in [7] and 81.4% (inactive) in assay [9]. Also, in assay [8], the percent response of DMSO control was 95.2% (inactive). Besides, the GFP response, % of DMSO in assay [10] was 87.7% (inactive). For the same molecule, the double positive events in [11] was 63.9%. Further, the vesicle binding response in assay [11] was 170% (inactive). Also, the inhibition in assay [12] is 8.4% (inactive); in assay [16], 13.1% (inactive); in assay [20], 4% (inactive). The superoxide response (% of plate) in assay [13] was 91.4% (inactive). The aptamer binding inhibition in [14] was 2% (inactive). Besides, the response is -4.98% (inactive) in assay [15] and -1.75% (inactive) in assay [17]. Further, the binding (% of control) in assay [18] was 101% (inactive). In addition, the efflux inhibition (fraction of control) in assay [19] was 0.48 (active). Moreover, the differentiation response in assay [21] is -7.37% (inactive).
